Compounds without any hit were thinned out: in the full panel of roughly 79,000, 15% have a hit. The source made the active and inactive calls. Cut-off read from the data, not from the text of the source: active = growth inhibition above about 70%; inactive = the rest.
Columns and labels:
[1] = NCI Yeast Anticancer Drug Screen. Data for the rad50 strain (AID 155);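 note: 0% = growth of vehicle-only cultures of the same strain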; details: S. cerevisiae rad50 strain growth inhibition, stronger effect = higher value
Summary of the method: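 Compounds were tested on a yeast strain with an engineered DNA damage repair alteration; the reported value is growth inhibition normalised to vehicle treatment.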

[2] = NCI Yeast Anticancer Drug Screen. Data for the mec2-1 strain (AID 157); details: S. cerevisiae mec2-1 strain, stronger effect = higher value
Summary of the method: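 Growth inhibition is read against vehicle-treated controls after compound exposure of the mec2-1 yeast strain, which is defective in DNA damage repair or cell cycle control.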

[3] = NCI Yeast Anticancer Drug Screen. Data for the sgs1 mgt1 strain (AID 161);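 note: 0% = growth of cultures given vehicle only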; details: S. cerevisiae sgs1 mgt1 strain, stronger effect = higher value
Summary of the method: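 Compounds are added to genetically altered yeast, and growth is compared with cultures given vehicle alone to give percent inhibition.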

[4] = NCI Yeast Anticancer Drug Screen. Data for the cln2 rad14 strain (AID 165);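 note: 0% = growth equal to vehicle treated cultures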; details: S. cerevisiae cln2 rad14 strain, stronger effect = higher value
Summary of the method: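 Growth inhibition, relative to vehicle-treated controls, is the read-out. The test organism is a yeast strain with defined genetic alterations, cln2 rad14.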

[5] = NCI Yeast Anticancer Drug Screen. Data for the bub3 strain (AID 167); details: S. cerevisiae bub3 mutant strain, stronger effect = higher value
Summary of the method: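 Growth of a checkpoint-deficient yeast mutant is measured after compound exposure. Values represent inhibition relative to vehicle.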

[6] = NCI Yeast Anticancer Drug Screen. Data for the mlh1 rad18 strain (AID 175); details: S. cerevisiae mlh1 rad18 strain growth inhibition, stronger effect = higher value
Summary of the method: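 Cells of a genetically altered yeast strain, deficient in DNA damage repair, were treated with compound. Their growth was then compared with that of vehicle-treated cultures to give inhibition.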

[7] = at 5.0 µM (retest, dose inferred, filed as 0.5)
[8] = at 50.0 µM (retest, dose inferred, filed as 5.0)

Measured: growth inhibition

NC(=S)N/N=C/c1ncccc1O
active: [2]; at 50.0 µM 80.2%
inactive: [1]; [7] -157% | [1]; [8] -91% | [1]; at 50.0 µM 24.4% | [2]; [7] -50% | [2]; [8] 19% | [3]; [7] -63% | [3]; [8] -30% | [3]; at 50.0 µM 7.55% | [4]; [7] -68% | [4]; [8] -73% | [4]; at 50.0 µM -23.4% | [5]; [7] -74% | [5]; [8] -78% | [5]; at 50.0 µM -7.5% | [6]; [7] -123% | [6]; [8] -101% | [6]; at 50.0 µM 21.4%

O=C(NOC(=O)c1ccccc1)c1ccccc1
active: [1]; [7] 93% | [1]; [8] 98% | [1]; at 50.0 µM 99.3% | [2]; [8] 99% | [2]; at 50.0 µM 99.5% | [3]; [7] 82% | [3]; [8] 99% | [3]; at 50.0 µM 99.5% | [4]; [8] 99% | [4]; at 50.0 µM 99.3% | [5]; [8] 99% | [5]; at 50.0 µM 99.3% | [6]; [7] 93% | [6]; [8] 99% | [6]; at 50.0 µM 99.3%
inactive: [2]; [7] 64% | [4]; [7] 31% | [5]; [7] 65%

COC(=O)C(=[N+]=[N-])C(=O)c1ccc([N+](=O)[O-])o1
active: [1]; [8] 98% | [2]; [8] 99% | [3]; [8] 98% | [4]; [8] 99% | [4]; at 50.0 µM 98.5% | [5]; [8] 99% | [6]; [8] 99% | [6]; at 50.0 µM 98.7%
inactive: [1]; [7] 32% | [1]; at 50.0 µM 56.1% | [2]; [7] 10% | [2]; at 50.0 µM 55.5% | [3]; [7] 18% | [3]; at 50.0 µM 51.8% | [4]; [7] 8% | [5]; [7] 6% | [5]; at 50.0 µM 48.5% | [6]; [7] 25%

CCCCCCCCCCCC[n+]1ccc(CCCCCCCCC)cc1
active: [1]; [7] 99% | [1]; [8] 99% | [1]; at 50.0 µM 99% | [2]; [7] 100% | [2]; [8] 99% | [2]; at 50.0 µM 99.3% | [3]; [7] 100% | [3]; [8] 99% | [3]; at 50.0 µM 99.5% | [4]; [7] 98% | [4]; [8] 99% | [4]; at 50.0 µM 98.5% | [5]; [7] 100% | [5]; [8] 99% | [5]; at 50.0 µM 98.8% | [6]; [7] 99% | [6]; [8] 99% | [6]; at 50.0 µM 97.6%

CC(C)Nc1ccc(Nc2ccc(NC(C)C)cc2)cc1
inactive: [1]; [7] 0% | [1]; at 50.0 µM 65.7% | [2]; [7] -21% | [3]; [7] -1% | [3]; [8] 59% | [3]; at 50.0 µM 48% | [4]; [7] -10% | [5]; [7] -7% | [6]; [7] -15% | [6]; [8] 51%
active: [1]; [8] 81% | [2]; [8] 74% | [2]; at 50.0 µM 97% | [4]; [8] 73% | [4]; at 50.0 µM 92.9% | [5]; [8] 80% | [5]; at 50.0 µM 92.5% | [6]; at 50.0 µM 92.3%

CC1(C=O)CCC23COC4(CCC5C6(C)CCC(OC7OCC(OC8OC(CO)C(O)C(OC9OC(CO)C(O)C(O)C9O)C8OC8OCC(O)C(O)C8O)C(O)C7OC7OC(CO)C(O)C(O)C7O)C(C)(C)C6CCC5(C)C4(C)CC2O)C3C1 (configuration not stated)
inactive: [1]; [7] 22% | [1]; at 50.0 µM 66.8% | [2]; [7] 14% | [3]; [7] 9% | [4]; [7] 18% | [5]; [7] 16% | [6]; [7] 22%
active: [1]; [8] 93% | [2]; [8] 96% | [2]; at 50.0 µM 85.2% | [3]; [8] 96% | [3]; at 50.0 µM 88.2% | [4]; [8] 94% | [4]; at 50.0 µM 86.2% | [5]; [8] 97% | [5]; at 50.0 µM 87.1% | [6]; [8] 98% | [6]; at 50.0 µM 82.3%

O=Nc1ccc2ccccc2c1O
inactive: [1]; [7] -3% | [1]; [8] 64% | [2]; [7] 3% | [3]; [7] -6% | [3]; [8] 37% | [4]; [7] 25% | [4]; [8] 63% | [4]; at 50.0 µM 58.5% | [5]; [7] 3% | [6]; [7] 14%
active: [1]; at 50.0 µM 85.7% | [2]; [8] 88% | [2]; at 50.0 µM 89.8% | [3]; at 50.0 µM 86.8% | [5]; [8] 93% | [5]; at 50.0 µM 89.5% | [6]; [8] 93% | [6]; at 50.0 µM 84%

COc1cccc(N=N/C(=N\NC(=O)c2cc(Br)ccc2O)c2ccc(N(CCC#N)CCC#N)cc2OC)c1
inactive: [1]; [7] 17% | [1]; [8] 30% | [2]; [7] 22% | [2]; [8] 35% | [2]; at 50.0 µM 48.9% | [3]; [7] -8% | [3]; [8] 34% | [3]; at 50.0 µM 34.5% | [4]; [7] 0% | [4]; [8] 19% | [4]; at 50.0 µM 20.9% | [5]; [7] -2% | [5]; [8] 42% | [5]; at 50.0 µM 39.4% | [6]; [7] 26% | [6]; [8] 43%
active: [1]; at 50.0 µM 72% | [6]; at 50.0 µM 76.2%

CCOC(=O)/C(=C\c1ccc2ccccc2c1)P(=O)(OCC)OCC
inactive: [1]; [7] -3% | [1]; [8] 59% | [2]; [7] 3% | [3]; [7] 9% | [3]; [8] 66% | [4]; [7] 30% | [4]; [8] 69% | [4]; at 50.0 µM 65.4% | [5]; [7] 29% | [6]; [7] 17% | [6]; at 50.0 µM 59.3%
active: [1]; at 50.0 µM 78.2% | [2]; [8] 81% | [2]; at 50.0 µM 79.5% | [3]; at 50.0 µM 72% | [5]; [8] 88% | [5]; at 50.0 µM 74% | [6]; [8] 88%
